The record followed here is PubChem BioAssay (Tox21).

Records with an inconclusive call do not appear. A call without a number means that no potency is given here. Active and inactive are the calls of the source. The call rests on the fitted dose curve; in most records, active means well fitted inhibition curve with a large enough effect in the repeat runs; inconclusive means weak or mixed curves; inactive means no such curve, though single readings can be large or run the other way.
Potency means the concentration at half of the fitted maximal effect.

For this test, the target named is Cytochrome P450 2D6 (Homo sapiens) (UniProt P10635). Description: Cytochrome P450 Family 2 Subfamily D Member 6 (CYP2D6) small molecule antagonists: luciferase reporter qHTS assay (AID 1671196). Further: nearly all actives have a fitted effect of over 50% in size. The note with it: P450-Glo CYP2D6 enzyme assay, luciferin luminescence, 1 h; series mostly up to 115 µM. The source says: U.S. Tox21 Program National Center for Advancing Translational Sciences [NCATS] U.S. Environmental Protection Agency [EPA] National Institutes of Environmental Health Sciences [NIEHS] National Toxicology Program [NTP] U.S. Food and Drug Administration [FDA] Tox21 Assay Overview: Cytochrome P450 (CYP) enzymes are membrane-bound hemeproteins that play a key role in metabolism of drugs and xenobiotics. Evaluation of the effect of chemicals on CYP isozymes is useful to minimize the adverse drug reactions and toxicities in drug development process. Tox21 chemicals were tested for their effect on CYP enzyme activities by using P450-Glo (TM) screening systems (Promega Corporation, Madison, WI). These systems provide a luminescent method containing proluciferin substrates and are converted to luciferin products by CYP isozymes. The luciferin products formed are detected with a luciferin detection reagent, and the amount of light produced is proportional to CYP activity. P450-Glo (TM) CYP2D6 screening system (Catalog. No. V9890) was used to detect the compounds that interfere in CYP2D6 activity.
Sequence of Cytochrome P450 2D6 (Homo sapiens) (P10635 whole entry, looked up): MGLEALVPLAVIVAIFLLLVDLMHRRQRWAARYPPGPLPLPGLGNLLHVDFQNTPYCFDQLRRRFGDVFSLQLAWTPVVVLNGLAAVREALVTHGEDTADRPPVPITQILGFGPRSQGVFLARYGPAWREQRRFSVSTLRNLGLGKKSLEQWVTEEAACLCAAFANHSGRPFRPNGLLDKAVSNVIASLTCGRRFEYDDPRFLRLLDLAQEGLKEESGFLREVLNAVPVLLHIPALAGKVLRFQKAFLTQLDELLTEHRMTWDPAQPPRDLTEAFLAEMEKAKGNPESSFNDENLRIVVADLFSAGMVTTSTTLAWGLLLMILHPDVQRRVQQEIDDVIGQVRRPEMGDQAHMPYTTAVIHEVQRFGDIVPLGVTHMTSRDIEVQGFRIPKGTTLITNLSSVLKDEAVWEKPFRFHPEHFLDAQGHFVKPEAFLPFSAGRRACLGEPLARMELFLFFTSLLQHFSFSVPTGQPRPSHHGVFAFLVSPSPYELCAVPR
Tox21 Assay Protocol Summary: Two ul of enzyme-substrate mix was dispensed into medium binding white/solid 1536-well plates (Greiner Bio-One North America Inc., Monroe, NC) using a BioRaptr Flying Reagent Dispenser (FRD, Beckman Coulter, Brea, CA). […] The assay plates were incubated at room temperature for 10 min. Then 2 ul of NADPH regeneration solution was added to each well of the assay plates using an FRD and incubated at room temperature for 1 h. The reaction was stopped by adding 4 ul of detection reagent using an FRD and after 20 min incubation at room temperature the luminescence signal was measured using a ViewLux plate reader (Perkin Elmer, Shelton, CT). Data were expressed as relative luminescence units.
In general terms: In a reporter assay the amount or activity of a reporter protein is the signal.
As to `Clc1ccc(Nc2nnc(Cc3ccncc3)c3ccccc23)cc1`, the Potency is 17.4 µM (active).

As to `CCCC(=O)C(=O)O`, the Potency was 35.6 µM (active).

Take `CCCCCCCCOc1ccc(C(=O)O)cc1`: the Potency result was “inactive”.

As for `Cc1cc(O)ccc1O`, the Potency entry was “inactive”.

Regarding `O=C1c2ccccc2C(=O)C1c1ccc(Br)cc1`, the Potency entry is “inactive”.

In the case of `C[C@H]1C[C@H](O)c2ccsc2S1(=O)=O`, the Potency result is “inactive”.

Consider `CCCCCCCC/C=C\CCCCCCCCO`, for which the Potency entry is “inactive”.

Take `CC1=C(Br)C(=O)C(Br)=C/C1=C(/c1ccccc1S(=O)(=O)O)c1cc(Br)c(O)c(Br)c1C`: the Potency was 21.6 µM (active).

As for `C(=C\c1ccccc1)/c1ccccc1`, the Potency entry was “inactive”.

As to `C=CC(=O)[O-].C=CC(=O)[O-].[Zn+2]`, the Potency was 34.8 µM (active).

In the case of `C=COCC(C)C`, the Potency result was “inactive”.

As to `CCCCCCCC/C=C\CCCCCCCCCCCC(=O)O`, the Potency result was “inactive”.

As to `CC(CN(C)C)C(C)(O)Cc1ccc(Cl)cc1` (stereo not given), the Potency is 6.17 µM (active).

Take `CC(CCC(=O)O)C(=O)O` (stereo not given): the Potency is 63.4 µM (active).

Regarding `c1ccc2c(c1)CCc1ccccc1N2`, the Potency result is “inactive”.

With `CC(=O)c1cc2ccccc2s1`, the Potency entry was “inactive”.

On to `CC1CC(C)C(=O)C1=O` (stereo not given), for which the Potency entry was “inactive”.

As to `CCOC(=O)c1ccc(OCCN2C[C@H](O)[C@@H](O)[C@H](O)[C@H]2CO)cc1`, the Potency result was “inactive”.

Take `COC(=O)CCS`: the Potency result was “inactive”.

As to `C=Cc1ccc(S(=O)(=O)O)cc1`, the Potency entry is “inactive”.

In the case of `Cc1ccc(C(C)(C)O)cc1`, the Potency result was “inactive”.

`C=CC(C)(CCC=C(C)C)OC(=O)CC(C)C` (stereo not given): the Potency entry is “inactive”.

For `CC(C)COCC(CN(Cc1ccccc1)c1ccccc1)N1CCCC1` (stereo not given), the Potency was 0.0692 µM (active).

Regarding `O=C1Cc2cc(Cl)ccc2N1`, the Potency entry is “inactive”.

In the case of `Cc1cc(C)c(N)cc1C`, the Potency was 22.4 µM (active).

On to `CC(C)=CC(=O)C=C(C)C`, for which the Potency entry was “inactive”.

`CCc1ccccc1`: the Potency entry is “inactive”.

Consider `C[C@@H]1CN(CCCn2c3ccccc3c3ccccc32)C[C@H](C)N1`, for which the Potency is 0.389 µM (active).

Consider `CC1=C(CC=O)C(C)(C)CCC1`, for which the Potency result is “inactive”.

Consider `CCCCCCCCC(CCCCCC)C(=O)O` (stereo not given), for which the Potency entry was “inactive”.

Consider `C=C1c2cccc(O)c2C(O)=C2C(=O)[C@]3(O)C(O)=C(C(N)=O)C(=O)[C@@H](N(C)C)[C@@H]3[C@@H](O)[C@H]12`, for which the Potency result is “inactive”.

Take `Cc1c(C)c2c(c(C)c1OC(=O)CCC(=O)OCCO)CC[C@@](C)(CCC[C@H](C)CCC[C@H](C)CCCC(C)C)O2`: the Potency result is “inactive”.

`Cc1cc(=O)c2c(O)c3c(O)cc(=O)c4c3c3c(cc(O)c1c23)C(C)(C)C=4O`: the activity change, negative = inhibition is -16.7% [at 23.6 µM] (inactive).

Consider `O=C1c2ccccc2C(=O)C1(O)O`, for which the Potency was 35.8 µM (active).

Regarding `C/C=C\C/C=C/CCCCCCCCOC(C)=O`, the Potency is 39.9 µM (active).

Turning to `c1cc(N(CC2CO2)CC2CO2)ccc1Cc1ccc(N(CC2CO2)CC2CO2)cc1` (stereo not given), the Potency entry was “inactive”.

In the case of `O=C(O)c1ccc(OCCCOc2ccc(C(=O)O)cc2)cc1`, the Potency was 8.71 µM (active).

With `Oc1cccc(Nc2ccccc2)c1`, the Potency is 37.1 µM (active).

For `O=Cc1c2ccccc2c(Cl)c2ccccc12`, the Potency result was “inactive”.

As for `O=C1C(=O)c2ccccc2C(O)=C1C1CCC(c2ccc(Cl)cc2)CC1` (stereo not given), the Potency result is “inactive”.
